Experimental data reported in PubChem BioAssay (NCI).
The panel holds about 83,000 compounds, 20% with a hit somewhere; the sample as a whole holds those more often.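 In brief: 96-well plates, 48 h treatment, single concentration, percent growth endpoint.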 Unmarked numbers belong to inactive results. Calls of active or inactive are those of the source. How the source made its calls: active means growth percent below 10; inactive means the rest.

Key:
Test in all cases: NCI-60 one-dose screen, 48 h (100 = growth as untreated, 0 = no growth, -100 = all killed)
Details in all cases: 10 µM unless noted
[1] = test system: NCI-H23 lung
[2] = test system: NCI-H226 lung
[3] = test system: NCI-H322M lung
[4] = test system: HOP-62 NSCLC
[5] = test system: NCI-H460 lung
[6] = test system: HOP-92 NSCLC
[7] = test system: NCI-H522 lung
[8] = test system: A549/ATCC NSCLC
[9] = test system: 786-0 renal
[10] = test system: COLO 205 colon
[11] = test system: DU-145 prostate
[12] = test system: K-562 leukemia
[13] = test system: MALME-3M melanoma
[14] = test system: MDA-MB-231 breast
[15] = test system: RXF 393 renal
[16] = test system: SF-268 CNS
[17] = test system: SF-295 CNS
[18] = test system: SF-539 CNS
[19] = test system: UACC-257 melanoma
[20] = test system: M14 melanoma

SMILES	growth [1]	growth [2]	growth [3]	growth [4]	growth [5]	growth [6]	growth [7]	growth [8]	growth [9]	growth [10]	growth [11]	growth [12]	growth [13]	growth [14]	growth [15]	growth [16]	growth [17]	growth [18]	growth [19]	growth [20]
COc1ccc(C2CC(c3ccc4ccccc4c3)=NN2/C=C2\SC(=S)N(NC(=O)Cc3ccccc3Nc3c(Cl)cccc3Cl)C2=O)cc1 (centres undefined)	40.5%	45.9%	42.8%	23.7%	9.42% (active)	38.5%	-15.4% (active)	23.6%	13.8%	55.6%	12.2%	10.6%	52.9%	41%	-8.96% (active)	34.6%	14.1%	-16.9% (active)	56.2%	-25.1% (active)
NC(=O)c1cc(I)ccc1NC(=O)/C=C/c1ccccc1Cl	43.4%	44.1%	55.5%	83%	0.527% (active)	48.3%	-45.9% (active)	15.7%	48.1%	-26.7% (active)	-18.8% (active)	5.46% (active)	67.5%	23.3%	-17.9% (active)	36.8%		-35.7% (active)	65.7%	4.96% (active)
O=C1/C(=C/c2ccccc2)SC(=S)N1CCc1ccc(O)cc1	98%	90.2%	97.1%	94%	99.4%	79.9%	54.8%	93.6%	89.5%	108%	90.1%	90.9%	92.2%	87.3%	101%	85.3%	97%	90.1%	98.9%	97.1%
O=[N+]([O-])c1ccc(Nc2nc(NCCN3CCOCC3)ncc2[N+](=O)[O-])cc1	89.9%	92%	85%	96%	94.4%	89.9%	72.6%	98.9%	92.6%	97.1%	92.5%	103%	91%	95.8%	63%	93.8%	98.6%	93.9%	109%	95%
C=C1c2nc3ccccc3n2C=C(c2ccc(OC)cc2)N1Cc1ccccc1	81.3%	102%	102%	136%	90.8%	95.9%	64.5%	96%	83.6%	92.8%	103%	73.5%	109%	100%	101%	89.2%	103%	115%	97.1%	98.1%
COc1cc2nc(N3CCCC3)nc(NCCc3ccccc3)c2cc1OC	59.5%	90.5%	75.2%	68.5%	10.1%	74.6%	61.7%	18.5%	81.5%	-84.8% (active)	37.6%	-19.3% (active)	82.1%	59.3%	67.9%	87.2%	80%	86.1%	115%	78.4%
CSc1nc(NCCN2CCOCC2)c(C#N)c(-c2cccc([N+](=O)[O-])c2)n1	97.1%	106%	92.9%	89.4%	100%	101%	85.7%	99.5%	101%	111%	106%	100%	98.7%	86.3%	103%	96.7%	99.1%	90.3%	98.2%	101%
O=C(N/N=C/c1ccccc1O)c1ccccc1Nc1ccnc(C(F)(F)F)c1	30.2%	-11.7% (active)	13.1%	-5.32% (active)	-13.2% (active)	7.01% (active)	24%	10.4%	0.0938% (active)	14.7%	27.3%	17.7%	-0.966% (active)	40.4%	18.7%	14.6%	7.17% (active)	0.988% (active)	-0.662% (active)	-14.3% (active)
